Compounds with a hit are over-represented: about 27% of the library has one in this group of screens.
CYP2C19 inh: blockers of cytochrome P450 2C19 activity – biochemical, luminescence, ADME assay, primary screen; P33261; 96,000 tested, 21% active; CYP2C19 Supersomes, luciferin-H EGE luminescence, 30 min; inhibition, % at 5 µM;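 active means CYP2C19 inhibition above a set limit at 5 µM in the primary screen, cut at about 50% in these data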;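 further: plate controls were negative control wells for no effect and 2.5 mM tranylcypromine positive control for full effect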
CYP2C19 activ: human CYP2C19 activators, primary screen, biochemical, luminescence; 96,000 tested, under 10 active; Cytochrome P450 2C19 (Homo sapiens), P33261; activation factor at 5 µM; recombinant CYP2C19, luciferin-H EGE luminescence; active compounds read high; 0 = fully inhibited enzyme, 1 = untreated enzyme;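 active means activation factor of at least 2 at 5 µM in the primary screen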;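 further: 0 = wells with 2.5 mM tranylcypromine and 1 = vehicle-only wells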
Cav32 inh: Cav3.2 calcium influx blockers – cell-based, Fluo-4 calcium fluorescence, FDSS, MLSMR library, primary screen; Cav3.2-expressing cells; active compounds read low; B-score at 10 µM; 100,000 tested, 4% active; Voltage-dependent T-type calcium channel subunit alpha-1H (Homo sapiens), O95180;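 active means single-dose well whose peak fluorescence ratio is a statistical outlier from its plate by either plate-standardised score or position-corrected B-score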
CYP2C9 inh: blockers of cytochrome P450 2C9 activity – biochemical, luminescence, ADME assay, primary screen | P11712 | CYP2C9 Supersomes, luciferin-H conversion | inhibition, % at 5 µM | 96,000 tested, 20% active | AID 777, 2007;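 active means blocking of liver enzyme CYP2C9 beyond about 50% at 5 µM, limit read from the data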
CYP2C9 activ: human CYP2C9 activators, primary screen, biochemical, luminescence. 96,000 tested, 1.4% active. AID 1024, 2008. activation factor at 5 µM. recombinant CYP2C9, luciferin-H conversion; active compounds read high; factor 1 = untreated enzyme, 0 = blocked;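 active means activation factor of 2 or more for CYP2C9 at a 5 µM dose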;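 further: 0 = sulfaphenazole-blocked wells and 1 = vehicle-only wells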
Active calls of the source: *; / = not tested or not shown; ! = not active in a repeat.

SMILES	CYP2C19 inh	CYP2C19 activ	Cav32 inh	CYP2C9 inh	CYP2C9 activ
Cc1ccccc1-c1nnc(NC(=O)CSc2nc3ccccc3s2)s1	/	/	-0.96	/	/
CC(CCc1ccccc1)NC(=O)c1ccc(C(=O)NC(C)CCc2ccccc2)cc1 (configuration not stated)	10	0.9	/	16	0.8
Cn1c(CCN2CCN(c3ccc(F)cc3)CC2)nc2cc(NC(=O)c3ccco3)ccc21	18	0.8	0.89	23	0.8
COC(=O)c1ccc(CSc2nnc(NC(=O)C3CCCO3)s2)cc1 (configuration not stated)	32	0.7	-0.6	70*	0.3
Cc1ccsc1/C=N/N1CCN(C2c3ccccc3-c3ccccc32)CC1	29	0.7	-0.95	88*	0.1
COc1ccc(C(=O)Oc2ccc(C(C)=O)cc2)c(OC)c1	59*	0.4	0.47	3	1
O=C(COc1ccc(S(=O)(=O)NC2CCCCC2)cc1Cl)NCC1CCCO1 (configuration not stated)	58*	0.4	1.1	90*	0.1
CC(c1nnc(SCC(=O)N2CCc3ccccc32)n1-c1ccc(Cl)cc1)N(C)C (configuration not stated)	61*	0.4	-2.1	21	0.8
CCCCNC(=O)c1c(CSc2ccc(Cl)cc2)noc1C(=O)NCc1ccccc1	/	/	-1.5	/	/
CN1CCN(S(=O)(=O)c2cccc(C(=O)N(c3ccccn3)C3CCCCC3)c2)CC1	11	0.9	0.66	6	0.9
CCOC(=O)c1oc2ccccc2c1NC(=O)c1cccc(OC)c1OC	67*	0.3	-2.1	66*	0.3
COc1ccc(OC)c(CNC(=O)CCN2C(=O)COc3ccccc32)c1	70*	0.3	0.52	-34	1.3
CCOC(=O)N1CCN(CCC(=O)Nc2cccc(Br)c2)CC1	65*!	0.3	0.64	58*!	0.4
CCOC(=O)c1c(NC(=O)CSc2nnc(-c3cccnc3)n2Cc2ccco2)sc(C)c1C	43	0.6	-2.4	66*	0.3
C[C@@]12CCC=C[C@H]1[C@H](c1ccc(F)c(/C=C/c3ccccc3)c1)N(Cc1ccccc1)C2=O	/	/	-0.2	/	/
Cc1ccc(NC(=S)NCCc2c[nH]c3ccccc23)cc1	86*	0.1	-3.8	19	0.8
CN1C(=O)c2cccc(NC(=O)CCc3ccccc3)c2C1=O	70*	0.3	0.054	62*	0.4
O=C(N1CCN(c2ccccc2)CC1)C12CC3CC(CC(C3)C1)C2	81*	0.2	-1.6	67*	0.3
O=C(Nc1ccccn1)C12CC3CC(CC(C3)C1)C2	26	0.7	-1.8	92*	0.1
O=C(COC(=O)c1ccc(S(=O)(=O)NCc2ccco2)cc1)NCC1CCCCC1	17	0.8	0.16	58*	0.4
COc1ccc(-c2nnn(CC(=O)N(Cc3cccs3)C(C)C(=O)NCCC(C)C)n2)cc1OC (configuration not stated)	34	0.7	-2.5	31	0.7
Brc1ccccc1-c1nnc(CSc2nnc3sc4ccccc4n23)o1	79*	0.2	1.2	24	0.8
C=CCn1c(O)c(CN2CCOCC2)c(C)c(C#N)c1=O	-1	1	0.72	8	0.9
Cc1cccc(-n2cnc(C(=O)N/N=C\c3ccc(Br)cc3)c2)n1	14	0.9	0.46	-24	1.2
O=C(CCNS(=O)(=O)c1cccs1)NCc1cccs1	47	0.5	0.055	18	0.8
SMILES	CYP2C19 inh	CYP2C19 activ	Cav32 inh	CYP2C9 inh	CYP2C9 activ
CCOC(=O)N1CCC(NC(=O)CC(NS(=O)(=O)c2ccc(C)cc2)c2ccco2)CC1 (configuration not stated)	48	0.5	-0.002	59*	0.4
Cc1ccc(-c2cc(-c3ccc(Cl)cc3)c(C#N)c(N)n2)o1	75*	0.2	-1.6	57*	0.4
O=S(=O)(c1ccccc1)N(CC(O)Cn1c2ccccc2c2ccccc21)c1ccccc1 (configuration not stated)	50	0.5	/	79*	0.2
Cc1cc(-c2cc(C(=O)Nc3ccccc3)on2)nc(NCC2CC2)n1	/	/	0.06	/	/
CCN(CC)S(=O)(=O)c1cc(C(=O)NC2CCCCC2)ccc1C	43	0.6	0.61	65*	0.4
Cc1ccn2cc(CCNS(=O)(=O)c3ccc4c(c3)OCCO4)nc2c1	79*	0.2	0.7	-42	1.4
COc1ccc(OC)c(NC(=O)c2nnn(Cc3ccccc3C)c2N)c1	16	0.8	-0.2	-115	2.1*
CC(C)CCNC(=O)Cn1cc2c(n1)CCCCC2	6	0.9	1.3	49	0.5
N#CC1=C(N)Oc2n[nH]c(-c3ccccc3)c2C1c1ccsc1 (configuration not stated)	/	/	-1.2	/	/
CSc1ccccc1NC(=O)CN(C)S(=O)(=O)c1ccc(F)cc1	41	0.6	0.27	-265	3.6*
O=C(CSc1nnnn1-c1ccccc1)Nc1nsc(-c2ccccc2)n1	19	0.8	-0.88	-58	1.6
Cc1ccccc1C(=O)Oc1ccc(Sc2ccc(O)cc2)cc1	7	0.9	/	-21	1.2
Cc1ccc(C)c(N2CCN(C(=O)c3ccc(NS(=O)(=O)c4c(C)noc4C)cc3)CC2)c1	7	0.9	-8.3*	97*	0
CCCCSc1nnc2nc(C)cc(C)n12	4	1	0.65	-15	1.2
Clc1ccc2c(c1)c1cc(Cl)ccc1n2CN1CCOCC1	/	/	-0.33	/	/
S=C(NC1CCCCC1)c1ccc2c(c1)OCO2	83*	0.2	-0.4	-2	1
CCC(C)(C)n1nnnc1C(c1ccc(OC)c(OC)c1)N1CCN(c2ccc(OC)cc2)CC1 (configuration not stated)	57*	0.4	0.39	88*	0.1
O=C(Nc1ccccc1)Nc1ccc(C(=O)N2CCOCC2)cc1	44	0.6	0.65	13	0.9
O=c1[nH]n(-c2ccc(Cl)cc2)c(=O)c(Cl)c1Cl	-7	1.1	0.15	22	0.8
O=C(Cn1c2c(c(-c3ccccc3)cc1=O)CCCC2)N1CCCCCC1	/	/	-1.3	/	/
COc1c(S(=O)(=O)n2nc(C)cc2C)ccc(Cl)c1Cl	52*	0.5	-2	-132	2.3*
COc1cc(CC(=O)Nc2ccc(S(=O)(=O)N(C)C)cc2)cc(OC)c1OC	5	0.9	-0.13	44	0.6
CC1(C)CC(=O)C2=C(C1)OC(N)=C(C#N)C2Cc1ccccc1 (configuration not stated)	98*	0	0.21	79*	0.2

Source: PubChem BioAssay (several laboratories)
